The list is not random: actives were taken first. Their share in the collection is about 19%.
DT40 TDP1 no CPT = qHTS for Inhibitors of human tyrosyl-DNA phosphodiesterase 1 (TDP1): qHTS in cells in absence of CPT. Potency, µM (series often up to 46.2 µM), for inactives: at the highest dose activity change, negative = growth inhibition, actives largely listed as inhibitors. DT40 Tdp1-/- hTDP1 cells, no CPT, ATP luminescence, 48 h. hit rate 15% among 420,000; also: potency is read from the fitted curve at half-maximal effect; nearly all actives have a fitted effect of over 55% in size
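A cellular qHTS used chicken DT40 cells lacking endogenous Tdp1 but carrying stably transfected human TDP1. Compounds were applied without camptothecin, and cell growth kinetics were judged by ATP-dependent luminescence after ≥48 hr.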
HT1080 IDH1KD tx = kills HT-1080 cells with IDH1 knockdown; HT-1080 IDH1 knockdown viability, ATP luminescence, 48 h; Potency, µM (titrated, usually from 46.1 µM), inactives show top-dose activity, negative = toxicity, usual class: cytotoxic; hit rate 2% among 360,000; AID 686971;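 also: potency is read from the fitted curve at half-maximal effect; 0% = DMSO wells and -100% = cell-free medium wells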
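Assay cells: HT-1080 with IDH1 knockdown, 750 per well, RPMI/5% FBS. Exposure: 48 h at 37 °C following 2 h pre-incubation. Read: CellTiter-Glo luminescence; fitted concentration-response, curve class assigned.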
IL-1B inflam inh = inflammasome signaling inhibition, IL-1 beta readout; activity change, % at 57.5 µM; hit rate 4.7% among 360,000; AID 743279; THP-1 LPS/ATP IL-1B secretion, AlphaLISA, 16 h; active compounds read low; in the data active = activity change below about -50%; inconclusive = mostly about -30% to -49%
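Secreted IL-1B measured by AlphaLISA bead assay after 16 h compound exposure of THP-1 cells; compounds (final up to 57.5 uM) added 1 h before LPS (250 ng/mL) and ATP (1.25 mM) stimulation; lower signal means less secretion.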
TDP1 cell CPT = growth inhibition of DT40 Tdp1-/-;hTDP1 cells with camptothecin (screen for TDP1 inhibitors); chicken DT40 Tdp1-/-;hTDP1 cells + 20 nM CPT, ATP luminescence, 48 h; Potency, µM (titrated, usually from 46.2 µM), inactives show at the top dose activity change, negative = growth inhibition, usual class: inhibitors; hit rate 12% among 420,000; also: potency is read from the fitted curve at half-maximal effect; nearly all actives have a fitted effect of over 55% in size
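Chicken DT40 Tdp1-/- cells stably complemented with human TDP1 were seeded at 400 cells/well in medium containing 20 nM camptothecin, exposed to pin-transferred compounds, and grown at 37 °C for at least 48 hr. Viability was read as ATP luminescence.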
HT1080-NT tox = kills 2HG-producing HT-1080-NT fibrosarcoma cells; HT-1080-NT fibrosarcoma viability, CellTiter-Glo ATP luminescence, 48 h; Potency, µM (highest dose often 46.1 µM), inactives show top-dose activity, negative = less viability, most hits filed as cytotoxic; hit rate 1.6% among 360,000; AID 686970;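 also: NT is the 2HG producing partner of a matched IDH1 knockdown line; potency is read from the fitted curve at half-maximal effect; 0% = DMSO-treated cells and -100% = media-only wells without cells; nearly all actives have a fitted effect of over 55% in size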
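Viability of the 2HG-overproducing fibrosarcoma line after 48 hours of compound exposure at 37 degrees C was determined by luminescence with CellTiter-Glo, and concentration-effect curves were then fitted and categorized.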
* marks the source's active call; other numbers are inactive results; ? = inconclusive; nt = no result shown; [ ] = another dose, or the depositor's remark. Unless noted, calls follow the shape of the dose curve; as a rule, active = well fitted curve in the direction sought with a large enough effect; inconclusive = small, poorly fitted or top-dose-only effect, or another doubt; inactive = no such curve, though single readings can be large; an effect the other way counts as inactive or inconclusive. Unless noted, % is scaled to controls: 0 for no effect and ±100 for the full control effect.

SMILES | DT40 TDP1 no CPT | HT1080 IDH1KD tx | IL-1B inflam inh | TDP1 cell CPT | HT1080-NT tox
Cc1cc(Cl)cc(Cl)c1OCCOc1cccc2cccnc12 | ? | ? | -21.8 | 23.1µM* | ?
Cc1cc2c(cc1C)NC(CC(=O)Nc1cccc(Cl)c1)C(=O)N2 (centres undefined) | ? | nt | nt | 16.4µM* | nt
C(=C\c1nc(N2CCCC2)c2ccccc2n1)/c1ccccc1 | ? | ? | -98.2* | ? | 25.9µM*
CC(C)N(C(=O)[C@H]1C[C@H](CC(=O)NCCCN(C)C)C(=O)N2CCc3c([nH]c4ccc(Cl)cc34)[C@]12C)C(C)C | 14.6µM* | ? | -25.5 | ? | -20.1%
COC(=O)c1ccc2nc(NC(=O)C(C)(C)C)sc2c1 | ? | ? | 0.0 | ? | 18.4µM*
Cc1ccc(C2CCN(C(=S)Nc3cccc(C)c3)C2)cc1 (centres undefined) | 18.4µM* | -7.1% | 10.0 | ? | 1.1%
COc1ccc(CNC(=O)C[C@@H]2C[C@H]3c4cc(NC(=O)NC5CCCC5)ccc4O[C@H]3[C@H](CO)O2)cc1 | 13µM* | -1.8% | 69.6 | ? | -7.9%
O=C(C1CC1)N1CCc2cc(S(=O)(=O)NCc3ccccc3)ccc21 | ? | 1.4% | 11.0 | 23.1µM* | ?
Cc1ccccc1-c1cncnc1N1CCN(C)CC1 | 5.5% | nt | nt | -15.9% | nt
CCn1cc2c(c1-c1cccc(C)c1)c(=O)n(C)c(=O)n2C | -25.0% | 1.8% | 24.9 | -9.2% | -2.6%[9.24 µM]
Cc1ccccc1CN(C)C(=O)CNC(=O)c1ccc2ccccc2c1 | -18.1% | -0.5% | -12.1 | -8.9% | 10.4%
O=C(O)c1cc(-c2ccc(/C=N/N3C(=O)C4C5C=CC(C6CC56)C4C3=O)o2)ccc1Cl (centres undefined) | 3.0% | 6.1% | 31.2 | 13.4% | 5.7%
Cc1cccc(OCC(=O)N(Cc2ccc(N(C)C)cc2)Cc2ccco2)c1C | 7.31µM* | nt | nt | ? | nt
O=S(=O)(c1cccs1)N1CCN(c2ccnc3cc(Cl)ccc23)CC1 | 23.1µM* | ? | nt | 13µM* | ?
CCN(CC(=O)Nc1ccccc1C(F)(F)F)C(=O)c1cccc(S(=O)(=O)N2CCN(C)CC2)c1 | ? | -1.8% | 14.1 | -24.8% | -0.5%
CSc1ccccc1C(=O)OCC(=O)Nc1c(C)n(C)n(-c2ccccc2)c1=O | -8.8% | 2.7% | -11.7 | 4.1% | 12.6%
COc1ccccc1CNC(=O)c1cc(C)nn1-c1ccccc1 | 11.6% | 5.6% | 1.3 | 2.4% | 5.2%
Cc1ccccc1CN1CCc2nc(N3CCN(c4ncccn4)CC3)ncc2C1 | 20.6µM* | nt | nt | ? | nt
CCOC(=O)Nc1ccc(NC(=O)c2ccccc2F)cc1 | -27.7% | -1.2% | -16.5 | -28.1% | 10.0%
Cc1cccc(N2CCN(C(=O)CCNS(=O)(=O)c3ccc4c(c3)CCN4C(=O)C3CC3)CC2)c1C | 18.4µM* | nt | nt | 18.4µM* | nt
Cc1ccc(NC(=O)Cn2c(=O)oc3cc(S(=O)(=O)N4CCCC4)ccc32)cc1F | -20.2% | nt | nt | -20.7% | nt
OC(c1ccc(Cl)c(Cl)c1)c1ncc(-c2ccc(C(F)(F)F)cc2)[nH]1 (centres undefined) | 16.4µM* | ? | ? | ? | ?
CCN(C[C@H]1N[C@@](Cc2ccccc2)(C(=O)OC)[C@H]2C(=O)N(Cc3ccccc3)C(=O)[C@@H]12)S(=O)(=O)c1ccccc1 | 23.1µM* | 6.7% | -13.1 | ? | 4.2%
Cc1cc(C)cc(NC(=O)N2CCC(c3nc4ccccc4o3)CC2)c1 | -26.8% | 7.9% | 0.0 | ? | 3.9%[9.24 µM]
COCCN1Cc2cccc(C(=O)NCc3cccs3)c2C1=O | 20.1% | 2.4% | 21.6 | -17.9% | 2.8%
CCC1(C2CCN(C(=O)c3cc(C)cc(C)c3)CC2)NC(=O)N(CCc2scnc2C)C1=O (centres undefined) | -17.4% | nt | nt | -5.4%[9.04 µM] | nt
C=CCN(c1ccccc1)S(=O)(=O)c1cccc(C(=O)NCC(c2ccc(F)cc2)N2CCOCC2)c1 (centres undefined) | 16.4µM* | -7.4% | 4.3 | 13µM* | 0.9%

Compound activity (PubChem BioAssay)
